Measurements reported in PubChem BioAssay AID588689 (Southern Research Specialized Biocontainment Screening …, 2011).
About 1,000 (0.29%) of roughly 340,000 compounds were called active. Rule as the data show it: inconclusive = inhibition above about 29% without an active follow-up result; inactive = below that. These entries were drawn from the full list. Results with a measured potency or affinity are listed apart.

Molecular target: Genome polyprotein (Dengue virus type 2 (strain 16681-PDK53)) (UniProt P29991)
Experiment: Dengue-2 NS5 methyltransferase inhibitors, primary screen, biochemical, confirmation dose response (AID 588689)
Settings: Dengue-2 NS5 methyltransferase capping enzyme assay, at 25 µM, stronger effect = higher value

| SMILES | inhibition | inhibition (measured here: pilot screen replicate inhibition) [%] |
| --- | --- | --- |
| CC(=O)NC(C)c1nc2ccccc2n1C(C)C (centres undefined) | -3.46% (inactive) | – |
| CC(/C=C1\NC(=S)NC1=O)=C\c1ccccc1 | -7.18% (inactive) | – |
| COc1ccc(/C=C/C=C2\NC(=S)NC2=O)cc1 | -2.15% (inactive) | – |
| CCC(C)(C(=O)NC1CCCC1)N(C(=O)CNC(=O)c1ccccc1)c1c(C)n(C)n(-c2ccccc2)c1=O (centres undefined) | 0% (inactive) | – |
| COc1ccc(CNC(=O)c2cc3ccccc3oc2=O)cc1 | -1.96% (inactive) | – |
| COc1ccc(CN(C)CC(=O)Nc2c(C)cccc2C)c(OC)c1 | 1.51% (inactive) | – |
| CCOc1cc(S(=O)(=O)Nc2cc(C)cc(C)c2)ccc1Cl | 0% (inactive) | – |
| COc1ccc(NS(=O)(=O)c2ccc(Cl)c(N)c2)cc1Br | -3.69% (inactive) | – |
| COc1ccccc1CCC(=O)N(C)CC(=O)Nc1ccc(F)cc1 | 1.3% (inactive) | – |
| O=C(NNc1cccc(Cl)c1)c1cccnc1Cl | -5.34% (inactive) | – |
| COc1cc(/C=C(\C#N)C(=O)Nc2cccc3ncccc23)cc(OC)c1OC | -57.5% (inactive) | – |
| COc1ccc(/C=C(/C#N)C(=O)Nc2ccccc2C)cc1C(=O)O | 0% (inactive) | – |
| O=C(CN1CCN(C(c2ccccc2)c2ccccc2)CC1)NC(=O)NCc1ccco1 | -1.64% (inactive) | – |
| O=C(/C(=N/N=C/c1ccc(O)c(O)c1)c1ccccc1)c1ccccc1 | 7.23% (inactive) | – |
| Oc1ccc(/C=N/N(c2ccccc2)c2ccccc2)c(O)c1O | 9.52% (inactive) | – |
| CCN(CC)c1ccc(/C=N/N=C(c2ccccc2)c2ccccc2)c(O)c1 | -35.6% (inactive) | – |
| COc1cc(/C=N/N=C(/C(=O)c2ccccc2)c2ccccc2)cc(OC)c1O | 0% (inactive) | – |
| CC(C)c1ccc(Nc2nc(N3CCOCC3)nc(N3CCOCC3)n2)cc1 | -4.95% (inactive) | – |
| COC(=O)C(C(=O)OC)N1C(=O)CCC1=O | -3.21% (inactive) | – |
| CC(=O)c1ccc(NC(=O)CCc2nnc3ccc(N4CCCC4)nn23)cc1 | 1.97% (inactive) | – |
| CN(C)C1=NC[C@H](Cc2ccccc2)N1CC1CCC(C(C)(C)C)CC1 (some centres undefined) | 0.79% (inactive) | – |
| Cc1ccc(S(=O)(=O)N2[C@@H](c3ccc(Cl)cc3)C(C(=O)O)=CC[C@H]2c2ccc(Cl)cc2)cc1 | 13.5% (inactive) | – |
| Cc1ccc(S(=O)(=O)N2[C@@H](c3ccc(C(C)(C)C)cc3)C(C(=O)O)=CC[C@H]2c2ccc(C(C)C)cc2)cc1 | -2.65% (inactive) | 0.6 |
| Cc1ccc([C@@H]2CC=C(C(=O)O)[C@H](c3ccc(Cl)cc3)N2S(=O)(=O)c2ccc(C)cc2)cc1 | 19.5% (inactive) | – |

| SMILES | inhibition | inhibition (measured here: pilot screen replicate inhibition) [%] |
| --- | --- | --- |
| Cc1ccc([C@@H]2CC=C(C(=O)O)[C@H](c3ccccc3)N2S(=O)(=O)c2ccc(C)cc2)cc1 | -3.2% (inactive) | – |
| Cc1ccc(S(=O)(=O)NCCC(=O)OCC(=O)N(Cc2ccccc2)C(C)(C)C)cc1 | 7.2% (inactive) | – |
| CC1(C)CC2CC(C)(CN2C(=O)COC(=O)c2cccc([N+](=O)[O-])c2)C1 (centres undefined) | 6.17% (inactive) | – |
| CC(C(=O)Nc1ccccc1F)N1C(=O)c2ccccc2C1=O (centres undefined) | 4.32% (inactive) | – |
| CC(C(=O)Nc1ccc2c(c1)OCO2)N(C)CC(=O)Nc1ccc(Cl)cc1 (centres undefined) | 2.29% (inactive) | – |
| Cc1ccc2c(C(=O)CN3CCCCC3CCO)c(C)[nH]c2c1 (centres undefined) | -12.1% (inactive) | – |
| Cc1ccc(N2CN(Cc3ccco3)CNC2=S)cc1 | -4.68% (inactive) | – |
| CC(OC(=O)C1CC1C)C(=O)Nc1ncc(Cl)cc1Cl (centres undefined) | -5.81% (inactive) | – |
| O=S(=O)(Nc1nc2ccccc2nc1NCc1ccco1)c1ccccc1 | 26.3% (inactive) | – |
| O=S(=O)(Nc1nc2ccccc2nc1NCc1ccco1)c1ccc(F)cc1 | 21.1% (inactive) | – |
| CCCNC(=O)NC(=O)c1cnccc1C(F)(F)F | 3.85% (inactive) | – |
| CC1=NOC(=O)/C1=C/c1ccc(O)c(Cl)c1 | 6.53% (inactive) | – |
| CC1=NOC(=O)/C1=C/c1ccc(O)cc1 | 33.3% (inactive) | – |
| CCN(CC)c1ccc(/C=C2/C(=O)ON=C2C)cc1 | -145% (inactive) | – |
| CC1=NOC(=O)/C1=C/c1ccc(O)c(Br)c1 | -9.14% (inactive) | – |
| CCc1nc(SCC(=O)NCCc2ccccc2)n[nH]1 | 0% (inactive) | – |
| CCCC(c1nnnn1C(C)(C)CC)N1CCN(C(=O)c2ccco2)CC1 (centres undefined) | 3.16% (inactive) | – |
| O=C(c1cccc(S(=O)(=O)Nc2ccc(Br)cc2)c1)N1CCCC1 | -8.06% (inactive) | – |
| COc1ccc(S(N)(=O)=O)cc1C(=O)NNC(=O)c1cccc(S(=O)(=O)N2CCOCC2)c1 | 3.75% (inactive) | – |
| Cc1ccc(C)c(S(=O)(=O)N2CCCC2CNC(=O)C(=O)NCc2ccco2)c1 (centres undefined) | 0% (inactive) | – |
| O=C(CN1CCC(c2nc3ccccc3s2)CC1)N1CCCCC1 | -11.7% (inactive) | – |
| O=C1c2ccccc2C(=O)N1N(c1ccccc1)c1ccccc1 | 0% (inactive) | – |
| O=C1C=CC(=O)N1c1ccccc1N1C(=O)C=CC1=O | 5.05% (inactive) | – |
| NC(=O)c1ccc(NCCCN2CCOCC2)c([N+](=O)[O-])c1 | -4.51% (inactive) | – |
